# Reference: PubChem BioAssay (EPA / NIEHS)
# The source made the active and inactive calls. How the source made its calls: active means hit-call score of the fitted dose curve at least 0.9, where 1 is the maximum; inactive means score below 0.9.
# Key:
# [1] = biological target: CCAAT/enhancer-binding protein beta (Homo sapiens) (UniProt P17676); test: ATG_C_EBP_CIS: Attagene CIS-FACTORIAL HepG2 Assay for human CCAAT/Enhancer Binding Protein (C/EBP) beta (AID 2282927); conditions: HepG2 Attagene cis-factorial transcription factor reporter; actives raise or lower the signal
# Procedure, shortened: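 Following a 24 h incubation with test chemical, transfected HepG2 cells yielded RNA whose reporter transcripts were quantified by RT-PCR and fluorescent capillary electrophoresis, with DMSO serving as baseline for bidirectional fitting.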
# [2] = ATG_CMV_CIS: Attagene CIS-FACTORIAL HepG2 Assay for human CMV (Internal Marker) (AID 2282928); conditions: HepG2 CMV promoter reporter, transcription factor profiling; actives raise or lower the signal;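 further: endpoint acts as a background internal control marker rather than a target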
# Procedure, shortened: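 After transient transfection of HepG2 with reporter transcription units driven by cis-regulatory promoters, cells receive test chemical for 24 h. Labeled reporter amplicons, digested with HpaI, are sized and quantified by capillary electrophoresis against DMSO.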
# [3] = ATG_DR4_LXR_CIS: Attagene CIS-FACTORIAL HepG2 Assay for human Liver X Receptor (LXR), DR4 submotif (AID 2282929); conditions: HepG2 Attagene DR4 cis-reporter, mRNA transcription; actives raise or lower the signal
# Procedure, shortened: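 Endogenous factor activity at a DR4 cis-element is read as reporter mRNA in transiently transfected HepG2 cells. Exposure lasts 24 h; transcripts are amplified, fluorescently labelled and sized by capillary electrophoresis, with DMSO as baseline.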
# [4] = biological target: Aryl hydrocarbon receptor (Homo sapiens) (UniProt P35869); test: ATG_Ahr_CIS: Attagene CIS-FACTORIAL HepG2 Assay for human Aryl Hydrocarbon Receptor (Ahr) (AID 2282930); conditions: HepG2 AhR cis-factorial reporter transcription; actives raise or lower the signal
# Procedure, shortened: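 Values derive from bidirectional fitting against DMSO negative control. Underlying signal: cis-element reporter mRNA in transiently transfected HepG2, harvested 24 h post-dose and measured by RT-PCR plus capillary electrophoresis.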
# [5] = ATG_AP_1_CIS: Attagene CIS-FACTORIAL HepG2 Assay for human Activator Protein 1 (AP-1) (AID 2282931); conditions: HepG2 Attagene cis-factorial AP-1 reporter mRNA; actives raise or lower the signal
# Procedure, shortened: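 Fluorescence of labelled PCR fragments separated by capillary electrophoresis gives reporter mRNA levels. HepG2 with transfected cis-regulated reporter units, 24 h exposure; DMSO serves as baseline for bidirectional curve fits.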
# [6] = ATG_AP_2_CIS: Attagene CIS-FACTORIAL HepG2 Assay for human Activator Protein 2 (AP-2) (AID 2282932); conditions: HepG2 AP-2 cis-reporter, Attagene transcription factor profiling; actives raise or lower the signal
# Procedure, shortened: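 Bidirectional curve fitting against DMSO was applied to reporter mRNA signals from HepG2 cells 24 h after dosing. Cis-promoter reporter units, transiently transfected, were read by RT-PCR plus capillary electrophoresis.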
# [7] = ATG_BRE_CIS: Attagene CIS-FACTORIAL HepG2 Assay for human Bone Morphogenetic Protein (BMP) Response Element (BRE) (AID 2282933); conditions: HepG2 BMP response element reporter, Attagene transcription factor profiling; actives raise or lower the signal
# Procedure, shortened: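 Endogenous transcription factor activity read in transiently transfected HepG2 cells after 24 h chemical exposure. Bidirectional curve fitting against DMSO; readout is reporter transcript level by RT-PCR with capillary electrophoresis of labelled products.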
# [8] = biological target: Transcription factor E2F1 (Homo sapiens) (UniProt Q01094); test: ATG_E2F_CIS: Attagene CIS-FACTORIAL HepG2 Assay for human E2F Transcription Factor 1 (AID 2282935); conditions: HepG2 Attagene cis-reporter, E2F reporter RNA transcripts; actives raise or lower the signal
# Procedure, shortened: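 Multiplexed cis-reporter assay: HepG2, transient transfection, 24 h dosing, mRNA quantitation by labeled RT-PCR and CE.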
# [9] = ATG_E_Box_CIS: Attagene CIS-FACTORIAL HepG2 Assay for human Enhancer Box (E-box) (AID 2282936); conditions: HepG2 E-box cis-reporter transcription, actives raise or lower the signal
# Procedure, shortened: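 Multiplexed CIS reporter system in transiently transfected HepG2 cells measures native transcription factor activity. Reporter RNA after 24 h exposure is profiled by RT-PCR-capillary electrophoresis.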
# [10] = ATG_M_61_CIS: Attagene CIS-FACTORIAL HepG2 Assay for M61 Transcription Factor (Internal Marker) (AID 2282937); conditions: HepG2 Attagene CIS-FACTORIAL M61 internal marker reporter; actives raise or lower the signal
# Procedure, shortened: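 This endpoint serves as an internal background control within a multiplexed HepG2 cis-reporter panel. Cells are exposed for 24 h; reporter mRNA is amplified, fluorescently labelled and sized by capillary electrophoresis, with DMSO as negative control.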
# [11] = ATG_EGR_CIS: Attagene CIS-FACTORIAL HepG2 Assay for human Early Growth Response 1 (EGR1) (AID 2282938); conditions: HepG2 Attagene CIS-FACTORIAL EGR reporter mRNA; actives raise or lower the signal
# Procedure, shortened: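 HepG2, transient MRTU transfection (cis promoters), 24 h compound. RNA → RT (oligo-dT) → PCR → 6-FAM labelling → HpaI cut → CE fluorescence. Bidirectional fit, DMSO baseline.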
# [12] = ATG_ERE_CIS: Attagene CIS-FACTORIAL HepG2 Assay for Estrogen Response Element (ERE) (AID 2282940); conditions: HepG2 ERE cis-reporter, Attagene RNA transcript; actives raise or lower the signal
# Procedure, shortened: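 After 24 h compound treatment, RNA from transfected HepG2 cells was reverse-transcribed, reporter cDNA PCR-amplified, FAM-labelled, HpaI-cut and resolved by capillary electrophoresis. ERE-driven cis reporter transcripts reflect endogenous factors; gain or loss scored against DMSO.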
# [13] = ATG_Ets_CIS: Attagene CIS-FACTORIAL HepG2 Assay for human Erythroblast Transformation Specific (ETS) (AID 2282941); conditions: HepG2 ETS cis-reporter transcription, actives raise or lower the signal
# Procedure, shortened: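 Human HepG2 hepatoma cells were transiently transfected with promoter-driven reporter constructs and treated for 24 hours. Reporter transcripts were quantified by RT-PCR with fluorescent primer extension; bidirectional curve fitting used DMSO as reference.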
# [14] = biological target: Hepatocyte nuclear factor 3-beta (Homo sapiens) (UniProt Q9Y261); test: ATG_FoxA2_CIS: Attagene CIS-FACTORIAL HepG2 Assay for human Forkhead box A2 (FOXA2) (AID 2282942); conditions: HepG2 cis-reporter transcription factor activity, 24 h; actives raise or lower the signal
# Procedure, shortened: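 Cells: HepG2, transient multiplex reporter transfection. Exposure 24 h. Detection: reporter-specific RT-PCR, fluorescent labelling, restriction digest, capillary electrophoresis. Analysis: bidirectional curve fit, DMSO as negative control.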
# [15] = ATG_FoxO_CIS: Attagene CIS-FACTORIAL HepG2 Assay for human Forkhead box O (FoxO) (AID 2282943); conditions: HepG2 Attagene cis-reporter, FoxO element, mRNA; actives raise or lower the signal
# Procedure, shortened: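 Values reflect reporter mRNA induction or loss in HepG2 cells 24 h post-dosing, fitted bidirectionally with DMSO as negative control and baseline. Detection used RT-PCR and fluorescence capillary electrophoresis.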
# [16] = ATG_GATA_CIS: Attagene CIS-FACTORIAL HepG2 Assay for human GATA Binding Protein (AID 2282944); conditions: HepG2 GATA cis-element reporter, Attagene multiplex mRNA; actives raise or lower the signal
# Procedure, shortened: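 Reporter transcripts from a GATA cis-regulated unit, among multiplexed reporters in transfected HepG2 cells, were measured by RT-PCR with capillary electrophoresis after 24 h dosing. Induction or loss scored relative to DMSO.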
# [17] = ATG_GLI_CIS: Attagene CIS-FACTORIAL HepG2 Assay for human Zinc Finger Protein GLI1 (AID 2282945); conditions: HepG2, Attagene cis-factorial reporter mRNA, GLI element; actives raise or lower the signal
# Procedure, shortened: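 HepG2 cells transiently transfected with cis-promoter multiplexed reporter units report endogenous transcription factor activity. After 24 h chemical exposure, reporter mRNA was quantified by RT-PCR, 6-FAM labelling, HpaI digestion and capillary electrophoresis, with bidirectional fitting against DMSO.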
# [18] = biological target: Retinoic acid receptor alpha (Homo sapiens) (UniProt P10276); test: ATG_DR5_RAR_CIS: Attagene CIS-FACTORIAL HepG2 Assay for human Retinoic Acid Receptor Alpha (RARE), DR5 submotif (AID 2282934); conditions: HepG2 Attagene cis-factorial RARE DR5 reporter, mRNA; actives raise or lower the signal
# Procedure, shortened: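 Endpoint fitted in both directions relative to DMSO as negative control. It reflects DR5 cis-element reporter mRNA induction in transiently transfected HepG2 cells, measured 24 h after dosing through RT-PCR and fluorescent capillary electrophoresis.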
# [19] = ATG_M_19_CIS: Attagene CIS-FACTORIAL HepG2 Assay for M19 Transcription Factor (Internal Marker) (AID 2282939); conditions: HepG2 Attagene CIS-FACTORIAL M19 internal marker reporter; actives raise or lower the signal
# Procedure, shortened: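 Internal marker readout, fitted in both directions against DMSO, from HepG2 cells carrying transfected cis-element reporter constructs; RT-PCR and capillary electrophoresis of reporter mRNA after 24 h exposure.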
# [20] = biological target: Bile acid receptor (Homo sapiens) (UniProt Q96RI1); test: ATG_IR1_CIS: Attagene CIS-FACTORIAL HepG2 Assay for human Nuclear Receptor Subfamily 1 Group H Member 4 (NR1H4), IR1 submotif (AID 2282946); conditions: IR1 reporter transcription, actives raise or lower the signal
# Procedure, shortened: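 Transient MRTU transfection, HepG2; 24 h dosing; RNA → RT-PCR → 6-FAM primer extension → HpaI digest → capillary electrophoresis fluorescence. Gain/loss of signal fitted relative to DMSO.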
# Chain of Hepatocyte nuclear factor 3-beta (Homo sapiens) (Q9Y261 whole entry, looked up): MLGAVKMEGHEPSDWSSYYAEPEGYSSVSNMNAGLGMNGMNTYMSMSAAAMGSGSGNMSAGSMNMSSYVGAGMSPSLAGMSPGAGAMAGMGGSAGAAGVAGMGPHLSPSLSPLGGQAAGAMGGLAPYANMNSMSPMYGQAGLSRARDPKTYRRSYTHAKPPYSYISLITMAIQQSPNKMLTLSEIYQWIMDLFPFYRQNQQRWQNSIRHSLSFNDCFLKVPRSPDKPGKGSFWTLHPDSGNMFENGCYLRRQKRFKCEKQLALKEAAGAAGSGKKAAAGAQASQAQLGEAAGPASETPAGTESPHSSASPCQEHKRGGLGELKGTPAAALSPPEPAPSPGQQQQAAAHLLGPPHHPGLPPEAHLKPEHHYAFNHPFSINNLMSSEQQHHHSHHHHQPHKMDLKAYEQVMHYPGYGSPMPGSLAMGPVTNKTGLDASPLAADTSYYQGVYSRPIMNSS
# Chain of CCAAT/enhancer-binding protein beta (Homo sapiens) (P17676 whole entry, looked up): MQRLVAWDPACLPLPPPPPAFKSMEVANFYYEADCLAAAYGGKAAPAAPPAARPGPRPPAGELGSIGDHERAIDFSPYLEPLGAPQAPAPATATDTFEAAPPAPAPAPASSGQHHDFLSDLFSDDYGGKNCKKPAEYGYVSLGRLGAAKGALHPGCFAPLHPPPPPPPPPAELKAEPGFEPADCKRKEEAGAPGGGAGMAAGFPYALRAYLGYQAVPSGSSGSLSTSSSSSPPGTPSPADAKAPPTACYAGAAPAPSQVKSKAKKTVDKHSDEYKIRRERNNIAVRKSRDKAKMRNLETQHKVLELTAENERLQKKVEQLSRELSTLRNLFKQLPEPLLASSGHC
# Chain of Transcription factor E2F1 (Homo sapiens) (Q01094 whole entry, looked up): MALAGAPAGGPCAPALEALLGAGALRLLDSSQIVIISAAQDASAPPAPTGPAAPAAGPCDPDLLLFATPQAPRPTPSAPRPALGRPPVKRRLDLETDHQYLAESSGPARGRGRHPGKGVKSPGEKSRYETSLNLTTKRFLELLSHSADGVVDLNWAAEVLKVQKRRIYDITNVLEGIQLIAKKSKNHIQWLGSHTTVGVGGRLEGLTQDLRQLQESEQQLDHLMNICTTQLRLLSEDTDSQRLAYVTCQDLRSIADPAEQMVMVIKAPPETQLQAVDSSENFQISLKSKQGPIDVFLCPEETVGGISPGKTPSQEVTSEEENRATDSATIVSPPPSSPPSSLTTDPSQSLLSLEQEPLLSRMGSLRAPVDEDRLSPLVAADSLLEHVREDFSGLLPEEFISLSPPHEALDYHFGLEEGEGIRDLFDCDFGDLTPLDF
# Chain of Aryl hydrocarbon receptor (Homo sapiens) (P35869 whole entry, looked up): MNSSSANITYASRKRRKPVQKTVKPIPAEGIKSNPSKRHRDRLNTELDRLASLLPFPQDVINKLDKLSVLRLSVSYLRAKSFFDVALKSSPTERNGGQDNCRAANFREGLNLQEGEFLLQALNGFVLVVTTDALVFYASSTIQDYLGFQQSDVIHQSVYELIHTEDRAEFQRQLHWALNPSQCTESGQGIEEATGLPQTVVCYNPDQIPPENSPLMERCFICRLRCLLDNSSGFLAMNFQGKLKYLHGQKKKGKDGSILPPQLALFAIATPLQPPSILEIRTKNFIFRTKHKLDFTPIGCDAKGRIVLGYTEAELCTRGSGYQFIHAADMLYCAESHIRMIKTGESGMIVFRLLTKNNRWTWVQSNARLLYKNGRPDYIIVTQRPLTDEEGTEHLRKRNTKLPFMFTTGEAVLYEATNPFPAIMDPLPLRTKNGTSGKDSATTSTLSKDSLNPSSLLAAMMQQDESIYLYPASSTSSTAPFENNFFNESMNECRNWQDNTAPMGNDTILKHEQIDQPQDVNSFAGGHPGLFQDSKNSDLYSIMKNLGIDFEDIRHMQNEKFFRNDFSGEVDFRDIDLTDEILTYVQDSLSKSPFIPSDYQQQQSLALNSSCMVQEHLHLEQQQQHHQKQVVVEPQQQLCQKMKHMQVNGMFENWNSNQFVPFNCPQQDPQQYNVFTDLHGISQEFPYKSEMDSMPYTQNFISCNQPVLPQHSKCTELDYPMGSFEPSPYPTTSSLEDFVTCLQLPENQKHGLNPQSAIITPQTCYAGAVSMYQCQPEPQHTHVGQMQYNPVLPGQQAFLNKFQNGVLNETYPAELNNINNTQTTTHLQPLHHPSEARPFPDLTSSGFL
# Chain of Retinoic acid receptor alpha (Homo sapiens) (P10276 whole entry, looked up): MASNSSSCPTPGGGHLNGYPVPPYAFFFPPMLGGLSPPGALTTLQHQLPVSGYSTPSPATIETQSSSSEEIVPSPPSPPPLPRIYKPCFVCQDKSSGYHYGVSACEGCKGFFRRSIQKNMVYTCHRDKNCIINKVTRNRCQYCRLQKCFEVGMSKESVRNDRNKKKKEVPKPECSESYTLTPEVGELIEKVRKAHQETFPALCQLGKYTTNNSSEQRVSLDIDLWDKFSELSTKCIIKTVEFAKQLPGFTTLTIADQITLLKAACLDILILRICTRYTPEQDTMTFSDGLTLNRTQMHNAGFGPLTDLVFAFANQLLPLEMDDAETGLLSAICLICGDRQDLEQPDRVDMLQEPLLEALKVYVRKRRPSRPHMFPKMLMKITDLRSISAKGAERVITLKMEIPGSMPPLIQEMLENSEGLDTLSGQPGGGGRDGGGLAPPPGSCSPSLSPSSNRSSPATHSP
# Chain of Bile acid receptor (Homo sapiens) (Q96RI1 whole entry, looked up): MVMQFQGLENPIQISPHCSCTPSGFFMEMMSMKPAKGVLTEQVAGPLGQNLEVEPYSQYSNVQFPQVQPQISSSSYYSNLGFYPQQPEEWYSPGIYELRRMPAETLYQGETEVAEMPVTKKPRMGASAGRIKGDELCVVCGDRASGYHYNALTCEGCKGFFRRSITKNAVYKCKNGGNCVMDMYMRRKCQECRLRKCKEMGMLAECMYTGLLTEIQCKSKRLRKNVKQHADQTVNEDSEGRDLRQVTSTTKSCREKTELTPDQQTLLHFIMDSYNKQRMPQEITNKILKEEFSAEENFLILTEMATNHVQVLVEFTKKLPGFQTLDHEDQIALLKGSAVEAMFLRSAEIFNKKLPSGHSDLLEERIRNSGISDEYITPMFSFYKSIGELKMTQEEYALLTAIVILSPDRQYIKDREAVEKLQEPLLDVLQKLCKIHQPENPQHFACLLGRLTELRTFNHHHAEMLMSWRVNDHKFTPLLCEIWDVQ
compound,measurement,setting,value
COC(=O)Cc1ccccc1,outcome,[1],inactive
same,outcome,[2],inactive
same,outcome,[3],inactive
same,outcome,[4],inactive
same,outcome,[5],inactive
same,outcome,[6],inactive
same,outcome,[7],inactive
same,outcome,[8],inactive
same,outcome,[9],inactive
same,outcome,[10],inactive
same,outcome,[11],inactive
same,outcome,[12],inactive
same,outcome,[13],inactive
same,outcome,[14],inactive
same,outcome,[15],inactive
same,outcome,[16],inactive
same,outcome,[17],inactive
C[C@]12CC[C@H](O)CC1=CC[C@@H]1[C@@H]2CC[C@]2(C)C(=O)CC[C@@H]12,outcome,[1],inactive
same,AC50,[2],27.7 µM (active)
same,outcome,[3],inactive
same,outcome,[4],inactive
same,outcome,[5],inactive
same,outcome,[6],inactive
same,outcome,[18],inactive
same,outcome,[8],inactive
same,outcome,[9],inactive
same,outcome,[10],inactive
same,outcome,[11],inactive
same,AC50,[12],0.987 µM (active)
same,outcome,[13],inactive
same,outcome,[14],inactive
same,outcome,[15],inactive
same,outcome,[17],inactive
Nc1cccc(Cl)c1,outcome,[1],inactive
same,outcome,[2],inactive
same,outcome,[3],inactive
same,outcome,[4],inactive
same,outcome,[5],inactive
same,outcome,[6],inactive
same,outcome,[8],inactive
same,outcome,[9],inactive
same,outcome,[10],inactive
same,outcome,[11],inactive
same,outcome,[19],inactive
same,outcome,[12],inactive
same,outcome,[13],inactive
same,outcome,[14],inactive
same,outcome,[15],inactive
same,outcome,[17],inactive
same,outcome,[20],inactive
Cl/C=C/Cl,outcome,[1],inactive
same,outcome,[2],inactive
same,outcome,[3],inactive
same,outcome,[4],inactive
same,outcome,[5],inactive
same,outcome,[6],inactive
same,outcome,[8],inactive
same,outcome,[9],inactive
same,outcome,[10],inactive
same,outcome,[11],inactive
same,outcome,[13],inactive
same,outcome,[15],inactive
same,outcome,[16],inactive
same,outcome,[17],inactive
CCNc1nc(NC(C)(C)C)nc(SC)n1,outcome,[1],inactive
same,AC50,[2],65.6 µM (active)
same,outcome,[3],inactive
same,outcome,[4],inactive
same,AC50,[5],152 µM (active)
same,outcome,[6],inactive
same,outcome,[8],inactive
same,AC50,[9],160 µM (active)
same,outcome,[10],inactive
same,outcome,[11],inactive
same,outcome,[19],inactive
same,outcome,[12],inactive
same,outcome,[15],inactive
same,outcome,[17],inactive
same,outcome,[20],inactive
Cc1ccc2ccccc2c1C,outcome,[1],inactive
same,outcome,[2],inactive
same,outcome,[3],inactive
same,AC50,[4],6.24 µM (active)
same,outcome,[6],inactive
same,outcome,[7],inactive
same,outcome,[18],inactive
same,outcome,[8],inactive
same,outcome,[9],inactive
same,outcome,[10],inactive
same,outcome,[11],inactive
same,outcome,[19],inactive
same,outcome,[12],inactive
same,outcome,[13],inactive
same,outcome,[15],inactive
same,outcome,[16],inactive
same,outcome,[17],inactive
